GDH-TPI inh = GDH-TPI coupled enzyme inhibition counter-screen. GDH-TPI coupled enzyme counterscreen, NADH absorbance. inhibition, % at 4.8 µM. 1.2% of 360,000 active; in the data active means inhibition above about 30%;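 further: 0% = DMSO wells and 100% = wells lacking the enzyme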
Mtb FBA inh = Mtb fructose-bisphosphate aldolase inhibition | P9WQA3 | 2.3% of 360,000 active | inhibition, % at 1 µM | purified M. tuberculosis FBA, fluorescence read-out; in the data active means inhibition above about 27%;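 further: 0% = vehicle and 100% = reference inhibitor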
Y pestis TopoI = Y. pestis Topo-I inhibition via cleavage products; Y. pestis Topo-I cleavage product accumulation, plate reader; activity, % at 10 µM; 0.064% of 360,000 active; AID 504884; in the data active means activity above about 50%, passing the limit was not always enough
TcdB GH inh = inhibitors of Clostridioides difficile toxin B glycohydrolase | AID 652162 | P18177 | TcdB glycohydrolase enzymatic assay, plate reader | inhibition, % at 9.99 µM | 0.24% of 350,000 active; in the data active means inhibition above about 10%
PrPC surface inh = inhibitors of human cell surface prion protein PrPC. P04156. TR-FRET read-out. inhibition, % at 13.8 µM. 0.43% of 370,000 active. AID 720596; in the data active means inhibition above about 24%; further: 0% = median of the test wells and 100% = reference compound wells
Numbers without * were called inactive. Hits are enriched below; roughly 3.2% of the tested compounds scored in any of these assays.

Screening O=[N+]([O-])c1ccc(N/N=C\c2cccnc2)nc1 returned GDH-TPI inh -6, Mtb FBA inh -4, Y pestis TopoI 8 and PrPC surface inh -1.
`COC(=O)c1sccc1-c1ccc(C(=O)Nc2cccnc2)o1` gave GDH-TPI inh 34*, Mtb FBA inh 1, Y pestis TopoI -1 and PrPC surface inh -3.
CC(C)CN(C(=O)COC(=O)c1cc(=O)[nH]c2ccccc12)c1c(N)n(Cc2ccccc2)c(=O)[nH]c1=O was read as GDH-TPI inh 2, Mtb FBA inh 5, Y pestis TopoI 21, TcdB GH inh 1 and PrPC surface inh -5.
Screening Cc1c(CCO)c(=O)n2c([nH]c3ccccc32)c1C#N returned GDH-TPI inh 16, Mtb FBA inh active, Y pestis TopoI 0, TcdB GH inh 0 and PrPC surface inh -5.
Screening Cc1csc2ncc(C(=O)N3CCc4ccccc43)c(=O)n12 returned GDH-TPI inh 52*, Mtb FBA inh 5, Y pestis TopoI -1, TcdB GH inh 2 and PrPC surface inh -2.
For COc1ccc(NC(=O)Nc2cccc3c2O[C@H](CN(C)C(=O)NC(C)C)[C@@H](C)CN([C@@H](C)CO)C3=O)cc1 the results were TcdB GH inh 1.
`C[C@@H]1CN([C@@H](C)CO)C(=O)Cc2cc(NS(=O)(=O)c3cn(C)cn3)ccc2O[C@H]1CN(C)C(=O)Nc1cccc2ccccc12` gave TcdB GH inh 1.
For C[C@H](NC(=O)[C@@H]1N[C@@H]2c3ccc(-c4cncnc4)c(=O)n3C[C@@H]2[C@H]1CO)c1ccccc1 the results were TcdB GH inh -1.
For Cc1sc2ncnc(N3CCC(C(=O)Nc4nnc(SCc5ccccc5F)s4)CC3)c2c1C the results were GDH-TPI inh 0, Mtb FBA inh 138*, Y pestis TopoI 10, TcdB GH inh 1 and PrPC surface inh 2.
For O=C(O)c1ccc2c(c1)N(Cc1cccc(F)c1)C(=O)CS2 the results were GDH-TPI inh 7, Mtb FBA inh -1, Y pestis TopoI 3, TcdB GH inh 21* and PrPC surface inh 2.
Screening Cc1c(OCC(=O)NCc2ccncc2)ccc2c3c(c(=O)oc12)CCCC3 returned GDH-TPI inh 3, Mtb FBA inh 9, Y pestis TopoI 11, TcdB GH inh 2 and PrPC surface inh 8.
`CC(=O)Nc1ccc(/C(C)=N/NC(=O)c2ccc(COc3ccccc3Cl)o2)cc1` gave GDH-TPI inh 31*, Mtb FBA inh 3, Y pestis TopoI -6, TcdB GH inh 0 and PrPC surface inh -4.
`NC(=O)COc1ccccc1/C=C1/SC(=O)N(CC(=O)N2CCc3ccccc3C2)C1=O` gave GDH-TPI inh 26, Mtb FBA inh 6, Y pestis TopoI 9, TcdB GH inh 2 and PrPC surface inh -16.
For C[C@@H]1CCCCO[C@@H](CN(C)C(=O)c2ccncc2)[C@H](C)CN([C@H](C)CO)C(=O)c2cc(NC(=O)c3ccncc3)ccc2O1 the results were TcdB GH inh 0.
For Cc1cccc(S(=O)(=O)Nc2ccc(-c3nc4ccc(C)cc4s3)cc2)c1 the results were GDH-TPI inh 24, Mtb FBA inh active, Y pestis TopoI 8, TcdB GH inh -1 and PrPC surface inh -7.
Screening Cc1cc(C)c2sc(C)[n+](CCCS(=O)(=O)[O-])c2c1 returned GDH-TPI inh 0, Mtb FBA inh 6, Y pestis TopoI 1, TcdB GH inh -2 and PrPC surface inh -11.
`Cc1ccc2cc(C)c(SCC(=O)NCc3ccco3)nc2c1` gave GDH-TPI inh -1, Mtb FBA inh 1, Y pestis TopoI 29, TcdB GH inh 0 and PrPC surface inh 11.
CCN(C(=O)CN1C(=O)S/C(=C\c2ccc(F)cc2)C1=O)C1CCS(=O)(=O)C1 (stereo unspecified) was read as GDH-TPI inh 36*, Mtb FBA inh -1, Y pestis TopoI 1, TcdB GH inh 0 and PrPC surface inh -23.
`O=C(Nc1cccc(-c2cn3cccnc3n2)c1)c1cccs1` gave GDH-TPI inh 12, Mtb FBA inh 170*, Y pestis TopoI -7 and PrPC surface inh -13.
Screening COc1ccc(NC(=O)N2CCCCN3[C@H](CO)[C@H](c4ccc(C#CCC(C)C)cc4)[C@@H]3C2)cc1 returned TcdB GH inh -1.
CCOc1ccc(/C=N/n2c(C)nnc2C)cc1OC was read as GDH-TPI inh 4, Mtb FBA inh -2, Y pestis TopoI 7, TcdB GH inh 1 and PrPC surface inh -3.
`COc1ccccc1CNC(=O)CCN1C(=O)c2ccccc2C1=O` gave GDH-TPI inh 2, Mtb FBA inh 117*, Y pestis TopoI 16, TcdB GH inh 1 and PrPC surface inh -3.

Bioassay records (PubChem BioAssay)
